The whole screen tested about 360,000 compounds, of which about 3,700 (1%) were called active. Not shown: some 2% with an inconclusive outcome. This is one part of a sample in which actives are shown more often than they occur.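 Rule for the calls: active = normalized GFP-positive differentiation at or above the plate's own cutoff, the solvent-only control mean plus 3 SD; inconclusive = no clear call, values can overlap the other calls; inactive = the rest.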

A short description of this test: induction of myeloid progenitor differentiation, primary screen, cell-based, flow cytometry, MLPCN library (AID 624256).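 For GFP+ MAC1+ double positive: cells exposed to compound for four days before flow analysis.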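 For normalized GFP-positive differentiation: cells exposed to compound for four days before flow analysis; 0% = DMSO wells and 100% = fulvestrant positive control at 5 µM.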 The conditions noted are these: ER-HoxA9 myeloid progenitors, lysozyme-GFP differentiation, at 10 µM; GFP+ MAC1+ double positive: measured here: differentiation confirmed by MAC1 staining, stronger effect = higher value; normalized GFP-positive differentiation: stronger effect = higher value. A general note: In flow cytometry, cells or beads pass a laser one at a time.
On to `Cc1ccc(C(=O)Nc2ncccc2C)cc1S(=O)(=O)N1CCOCC1`, for which the GFP+ MAC1+ double positive was 0.8% and the molecule was classed as inactive.
For the molecule `CC(=O)N1CCN(Cc2cc(=O)oc3cc(C)ccc23)CC1`, the GFP+ MAC1+ double positive worked out at 1.6% and the molecule was classed as inactive.
`CCC1CCCCN1S(=O)(=O)Cc1ccccc1Cl` (stereo unspecified): the GFP+ MAC1+ double positive worked out at 3% and the normalized GFP-positive differentiation is 98.8% (active).
In the case of `CCOC(=O)[C@]12CCCC=C1N(Cc1ccc(Cl)cc1Cl)C(=O)[C@H](CC(=O)N1CCCCC1)C2`, the GFP+ MAC1+ double positive worked out at 0.5% and the call was inactive.
For `CN1C[C@@H](CO)O[C@@H](n2cnc3c(N4CCN(CCO)CC4)ncnc32)C1` the same measures were 1.5% and “inactive”.
Turning to `CCCCn1nnnc1C(c1cc2ccccc2o1)N(C)Cc1ccc(Cl)c(Cl)c1` (stereo unspecified), the GFP+ MAC1+ double positive amounted to 0.9% and the result was inactive.
As to `Cc1cccc(C)c1NC(=O)C(c1cccc2ccccc12)n1c(=O)c(-c2ccco2)nc2ccccc21` (stereo unspecified), the GFP+ MAC1+ double positive came out at 3.2% and the outcome was inactive.
For `COc1cccc2sc3cc(NCC[C@@H]4CCCN4C)ccc3c(=O)c12` the same measures were 1.3% and “inactive”.
For `CN1CCN(c2ccc3c(c2)OC[C@H](Cc2ccccc2)NS3(=O)=O)CC1` the same measures were 1% and “inactive”.
The like results for `CC(=O)c1c(C)[nH]c(C(=O)NCc2ccc(C)cc2)c1C` were, in that order, 1.3% and “inactive”.
With `OC(c1cc(Cl)cc(Cl)c1)c1ncc(-c2ccccc2C(F)(F)F)[nH]1` (stereo unspecified), the GFP+ MAC1+ double positive worked out at 1.7% and the outcome was inactive.
The like results for `N#CCC(=O)NC(=O)NCC1CC1` were, in that order, 1.2% and “inactive”.
With `O=C(Cc1cccs1)NCc1cccc(C(F)(F)F)c1`, the GFP+ MAC1+ double positive turned out to be 3.5% and the normalized GFP-positive differentiation is 341% (active).
For the molecule `COc1ccc(S(=O)(=O)N2CCOCC2)cc1NC(=O)COc1ccccc1`, the GFP+ MAC1+ double positive came out at 0.8% and the result was inactive.
For `Cc1ccc(C)c(S(=O)(=O)N2CCN(C(=O)Nc3ccccc3)CC2)c1` the same measures were 0.3% and “inactive”.
For `COC(=O)[C@@]12C[C@@H](CC(=O)N3CCC(c4ccccc4)CC3)C(=O)N(Cc3ccccc3)C1=CCC(C)(C)C2` the same measures were 1.2% and “inactive”.
For `CC1=C(C(=O)N(C(C)C)C(C)C)CC(CC(=O)NCCCCc2ccccc2)C(=O)N1CCC1=CCCCC1` (stereo unspecified) the same measures were 1% and “inactive”.
Regarding `Cc1sc2ccccc2c1CNC[C@H]1O[C@@H](n2ccc(=O)[nH]c2=O)[C@H](O)[C@@H]1O`, the GFP+ MAC1+ double positive was determined as 1.3% and the molecule was called inactive.
For `Cc1ccccc1Nc1c([N+](=O)[O-])ccc2nonc12` the same measures were 0.6% and “inactive”.
Regarding `CC(C)N1C(=O)c2ccccc2NC(=O)C1C(=O)NCc1cccs1` (stereo unspecified), the GFP+ MAC1+ double positive was 2.7% and the call was inactive.
The like results for `Cc1ccc(C(=O)Nc2c(-c3ccccc3)[nH][nH]c2=O)cc1` were, in that order, 0.3% and “inactive”.
For `CN1OC[C@@H]2CN(S(=O)(=O)c3cccc4ccccc34)[C@H](c3ccc(N4CCCCC4)cc3)C[C@@H]21` the same measures were 0.8% and “inactive”.
On to `CCCCN(CC)CCNC(=O)c1[nH]c(C)c(C(C)=O)c1C`, for which the GFP+ MAC1+ double positive is 2.2% and the normalized GFP-positive differentiation is 13.8% (active).
In the case of `Cc1ccc(C(=O)NC2CCCC(C)C2C)cc1S(=O)(=O)N1CCCCC1` (stereo unspecified), the GFP+ MAC1+ double positive came out at 2.2% and the normalized GFP-positive differentiation was 27.1% (active).
Regarding `CCc1noc(C)c1C(=O)Nc1nc(-c2ccccc2)cs1`, the GFP+ MAC1+ double positive was found to be 2.2% and the normalized GFP-positive differentiation is 32.2% (active).
For the molecule `COc1ccc(C2C3=C(CCCC3=O)N(CC(=O)O)C3=C2C(=O)CCC3)cc1`, the GFP+ MAC1+ double positive stood at 17.3% and the normalized GFP-positive differentiation is 322% (active).
With `O=C(/C=C/c1ccc(OCc2c(F)cccc2Cl)cc1)N1CCOCC1`, the GFP+ MAC1+ double positive worked out at 32% and the normalized GFP-positive differentiation was 144% (active).
In the case of `Cc1ccc(Nc2nc(Cl)c(C=O)s2)cc1`, the GFP+ MAC1+ double positive amounted to 1.3% and the normalized GFP-positive differentiation was 146% (active).
Consider `O=C(NCc1ccccn1)[C@@H]1CCCN1C(=O)[C@@H]1CCCN1C(=O)c1ccccc1`, for which the GFP+ MAC1+ double positive turned out to be 1.4% and the molecule was classed as inactive.
The like results for `CC(C)C[C@H]1CNC(=S)N1C[C@H]1CCCN1C[C@H](Cc1ccc(O)cc1)N1C[C@H](Cc2ccc(O)cc2)N(CC2CCCCC2)C1=S` were, in that order, 1.3% and “inactive”.
Turning to `CCCCCCCCN1C(=O)[C@H](CC(=O)NCC23CC4CC(CC(C4)C2)C3)C[C@@]2(C(=O)OC)CCCCC=C12`, the GFP+ MAC1+ double positive amounted to 1% and the outcome was inactive.
Take `CCOC(=O)C(C(=O)c1ccccc1)C(c1ccccc1)c1nccc2ccccc12` (stereo unspecified): the GFP+ MAC1+ double positive came out at 0.2% and the call was inactive.
The like results for `CCCc1nc(NCc2ccc3c(c2)OCO3)c2nnn(Cc3ccccc3Cl)c2n1` were, in that order, 0.8% and “inactive”.
The like results for `C[C@H]1COc2cc(N3CCSCC3)ccc2S(=O)(=O)N1` were, in that order, 0.8% and “inactive”.
As to `CCOc1ccc(-c2noc(CCC(=O)NC3CCCC3)n2)cc1OC`, the GFP+ MAC1+ double positive worked out at 0.3% and the call was inactive.
For `Cc1cc(NC(C)C)n2c(nc3ccccc32)c1C#N` the same measures were 1% and “inactive”.
Regarding `O=C(Nc1ccccc1N1CCOCC1)c1ccncc1`, the GFP+ MAC1+ double positive was 1.1% and the molecule was classed as inactive.
Consider `CCCOC(=O)Cc1c(O)c2ccccc2[nH]c1=O`, for which the GFP+ MAC1+ double positive amounted to 0.6% and the molecule was called inactive.
In the case of `O=C(Nc1cccc(NC(=O)c2ccccc2[N+](=O)[O-])c1)c1ccccc1Cl`, the GFP+ MAC1+ double positive is 0.4% and the molecule was classed as inactive.
Consider `Cc1nc2c(OCc3ccc(Cl)cc3)cccn2c1N(C)Cc1cccs1`, for which the GFP+ MAC1+ double positive came out at 0.4% and the call was inactive.
The like results for `Cn1nc(C(F)(F)F)c2cc(C(=O)N3CCOCC3)sc21` were, in that order, 0.1% and “inactive”.
The like results for `CCOC(=O)[C@]12CCC=C1N(Cc1ccco1)C(=O)[C@H](CC(=O)NCc1cccc(C(F)(F)F)c1)C2` were, in that order, 1.6% and “inactive”.
The like results for `COc1ccc(CN(Cc2ccc(OC)cc2)C(=O)c2cccs2)cc1` were, in that order, 0.3% and “inactive”.

Source of the values: PubChem BioAssay AID624256 (NMMLSC, 2012).
